Results published in PubChem BioAssay (NCI).
About 79,000 compounds went through this panel and 15% of them were active in at least one assay; those are over-represented in the sample as a whole. Rule as the data show it: active = growth inhibition above about 70%; inactive = the rest.

Experiments:
[1] = NCI Yeast Anticancer Drug Screen. Data for the rad50 strain (AID 155);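 also: 0% = growth of vehicle-only cultures of the same strain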; details: S. cerevisiae rad50 strain growth inhibition; at 50.0 µM; active compounds read high
Summary of the method: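 Cells are treated with compound, grown, and their growth is then scored against vehicle-only cultures of the same repair-deficient yeast strain.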

[2] = NCI Yeast Anticancer Drug Screen. Data for the mec2-1 strain (AID 157); details: S. cerevisiae mec2-1 strain, at 50.0 µM, active compounds read high
Summary of the method: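 Vehicle-treated cultures served as reference for growth inhibition of compound-exposed mec2-1 yeast.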

[3] = NCI Yeast Anticancer Drug Screen. Data for the sgs1 mgt1 strain (AID 161);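 also: 0% = growth of cultures given vehicle only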; details: S. cerevisiae sgs1 mgt1 strain, at 50.0 µM, active compounds read high
Summary of the method: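 Genetically altered yeast, compound exposure, growth inhibition relative to vehicle.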

[4] = NCI Yeast Anticancer Drug Screen. Data for the cln2 rad14 strain (AID 165);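 also: 0% = growth equal to vehicle treated cultures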; details: S. cerevisiae cln2 rad14 strain, at 50.0 µM, active compounds read high
Summary of the method: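 Each compound was tested on cln2 rad14 yeast. Inhibition of growth was calculated against vehicle-exposed controls.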

[5] = NCI Yeast Anticancer Drug Screen. Data for the bub3 strain (AID 167); details: S. cerevisiae bub3 mutant strain, at 50.0 µM, active compounds read high
Summary of the method: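 Part of a panel of yeast mutants defective in DNA damage repair or cell cycle regulation. Each strain is grown with compound, and inhibition is calculated relative to solvent-treated cultures.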

[6] = NCI Yeast Anticancer Drug Screen. Data for the mlh1 rad18 strain (AID 175); details: S. cerevisiae mlh1 rad18 strain growth inhibition; at 50.0 µM; active compounds read high
Summary of the method: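 Vehicle-treated cultures served as the reference for growth inhibition in a yeast strain carrying DNA damage repair alterations exposed to each compound.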

Measured: growth inhibition

CCOC(=O)c1ccc(-c2ccccc2)cc1
inactive: [1] -44.2% | [2] -28.9% | [3] -14.7% | [4] -7.25% | [5] -12.2% | [6] -15.3%

O=C(NCCCCCCNC(=O)C1CCCNC1)C1CCCNC1 (stereo not given)
inactive: [1] 19.1% | [2] -11.7% | [3] 13.8% | [4] 15.8% | [5] 15.4% | [6] 12.8%

COc1ccc(CCC(C)(O)c2ccccc2)cc1 (stereo not given)
inactive: [1] 11.7% | [2] -1.35% | [3] 11.2% | [4] -1.05% | [5] 41.9% | [6] -2.55%

CS1(C)=NC(=O)C2=C(N=1)c1ccccc1S2(=O)=O
inactive: [1] -10.9% | [2] -6% | [3] -19% | [4] -19.6% | [5] 1.85% | [6] -7.85%

CC(C)c1ccccc1N1C(=O)CC(Sc2ccccc2N)C1=O (stereo not given)
inactive: [1] -5.45% | [2] -12.8% | [3] -9.25% | [4] -28.6% | [5] 0.15% | [6] 3.8%

Nc1ccc2cccc(N)c2n1
inactive: [1] 34.5% | [2] 12.2% | [3] 8.85% | [4] 5.9% | [5] -5.65% | [6] -0.55%

CC(=O)OC1CCC2(C)C(=CCC3C2CCC2(C)C(/C(C)=N/NC(N)=S)=CCC32)C1 (stereo not given)
inactive: [1] 58.8% | [2] 55.4% | [3] 67.6% | [4] 49.6% | [5] 37.7% | [6] 54.1%

COC(=O)NC(=Nc1ccc(Oc2ccccc2)cc1NC=O)NC(=O)OC
inactive: [1] 0.15% | [2] -14.8% | [3] -13.6% | [4] 25.4% | [5] 15.9% | [6] 11.5%

CC(OCc1ccccc1)C(NC(=O)C1CSSCC(NC(=O)C(Cc2ccccc2)NC(=O)OCc2ccccc2)C(=O)NC(Cc2ccccc2)C(=O)NC(Cc2cn(C=O)c3ccccc23)C(=O)NC(CCCCNC(=O)OCc2ccccc2)C(=O)NC(C(C)OCc2ccccc2)C(=O)N1)C(N)=O (stereo not given)
inactive: [1] -10.7% | [2] 0.7% | [3] -4.75% | [4] 21.1% | [5] 23.8% | [6] -3%

CCCCCCCCCCCCCCCCOP(=O)(O)OP(=O)(O)OCC1OC(n2ccc(N)nc2=O)CC1O (stereo not given)
inactive: [1] -10.2% | [2] -3.9% | [3] 8.7% | [4] -17.8% | [5] 20.6% | [6] 12.7%

CCOC(=O)C1=C(O)C(=O)N(Cc2ccccc2)C1
inactive: [1] -4.65% | [2] -29.6% | [3] 14.3% | [4] -0.7% | [5] 49.5% | [6] -23.8%

Cc1[nH]c(=O)[nH]c(=O)c1CCS
inactive: [1] -12.2% | [2] 1.2% | [3] 5.3% | [4] 37.5% | [5] -20% | [6] -13.2%

CC(C)CCCC(C)C1CCC2C3CCC4CC(=O)CCCC4(C)C3CCC12C (stereo not given)
inactive: [1] 19.8% | [2] 3.35% | [3] 20.7% | [4] 12.2% | [5] 2.1% | [6] 32.5%

COC(=O)C(Cc1ccc2c(c1)CCC2)Cc1ccc2c(c1)CCC2
inactive: [1] -46.9% | [2] -16.4% | [3] -7.4% | [4] -41.6% | [5] 11.1% | [6] -22.4%

CCOC(=O)C(NC(=O)/C=C\C(=O)O)C(C)C (stereo not given)
inactive: [1] 3.7% | [2] 22.1% | [3] 2.55% | [4] 23.9% | [5] 15.4% | [6] 35.2%

CCN(CC)CCCNc1ccc2ncn3c4ccc(O)cc4c(=O)c1c23
inactive: [1] -14.8% | [2] -36.3% | [3] -54% | [4] 11.8% | [5] -27.8% | [6] -6.65%

N#C/C(=C\c1c(S(=O)(=O)O)sc2ccccc12)C(N)=O (tested in a mixture with another compound)
inactive: [1] 30.3% | [2] 10.1% | [3] 17.1% | [4] 25.3% | [5] -0.9% | [6] 21.8%

COc1ccc(/C=C2\CCN=C2c2ccccc2)cc1OC
inactive: [1] -1.65% | [2] -1.85% | [3] 2.85% | [4] -23.3% | [5] 4.4% | [6] 2.65%

Nc1ccc(S(=O)(=O)OCCOc2ccccc2)cc1
inactive: [1] -2.85% | [2] 7.6% | [3] 2.6% | [4] -4.2% | [5] 18.7% | [6] -7.3%

CCOC(=O)Nn1c(C)nnc1CC#N
inactive: [1] -3.05% | [2] -2.4% | [3] -8.1% | [4] -16.8% | [5] 0.65% | [6] 18.7%

CC1=CC(CO)C2C(=O)NC(=O)C2C1C (stereo not given)
inactive: [1] 7.2% | [2] -6.15% | [3] -9.75% | [4] -39.5% | [5] -17.1% | [6] 7.7%

CCOC(=O)CNC(=O)C(Cc1cnc[nH]1)NC(=O)OCc1ccccc1 (stereo not given)
inactive: [1] -1.9% | [2] -13.6% | [3] -8.6% | [4] -14.6% | [5] -6.7% | [6] -3.7%

CCOC1CCC(C(=O)CC)C(C#N)(C#N)C1(C#N)C#N (stereo not given)
inactive: [1] 22.6% | [2] 13.7% | [3] 4.75% | [4] 12.8% | [5] 11.8% | [6] 7.8%

COC(=O)/C=C1\C(=O)c2ccccc2-c2ccccc21
inactive: [1] 35.8% | [2] 35.4% | [3] 13.9% | [4] 20.3% | [5] 25.4% | [6] 51.6%

CCOC(=O)c1cnc2nc[nH]n2c1=O
inactive: [1] -52.8% | [2] -54.5% | [3] -11.2% | [4] 11.6% | [5] -67% | [6] -36.5%

COc1ccccc1NC(=O)C(/C=N/C(N)=S)=C(\C)O
inactive: [1] -20.1% | [2] -6.5% | [3] -33.1% | [4] 7.6% | [5] -3.65% | [6] -14.4%

N#Cc1c2ccccc2c(C#N)c2ccccc12
inactive: [1] -4.5% | [2] -8.15% | [3] 1.9% | [4] -25.7% | [5] 1.3% | [6] -12.3%

CCCNc1nc(N)[nH]c(=O)c1NC=O
inactive: [1] 2.45% | [2] -9.25% | [3] -6.7% | [4] -12.3% | [5] -15% | [6] -0.85%

Cn1c(=O)c2[nH]c(/N=N/N3CCN(CCO)CC3)nc2n(C)c1=O
inactive: [1] 20.1% | [2] -14.8% | [3] 6.95% | [4] -34% | [5] -45.6% | [6] 9.35%

O=C1CCCc2cc3c(cc21)CC1(C3)Cc2cc3c(cc2C1)C(=O)CCC3
inactive: [1] -8.8% | [2] -7.25% | [3] -5.8% | [4] -10.3% | [5] -11.2% | [6] -9%

Cc1ccc(S(=O)(=O)ON2C(=O)c3cccc4cc([N+](=O)[O-])cc(c34)C2=O)cc1
inactive: [1] 35.1% | [2] 45% | [3] 39.4% | [4] 17.4% | [5] -12.2% | [6] 8.65%

O=C(Cc1ccccc1)N(c1ccccc1)c1ccccc1
inactive: [1] 23.5% | [2] -9.25% | [3] 13% | [4] 14.7% | [5] 49.9% | [6] 5.9%

CC12CCC(O)CC1=CCC1C2CCC2(C)C1CC1=CC(C#N)C(=O)NC12O (stereo not given)
inactive: [1] 3.55% | [2] 6.85% | [3] 1.35% | [4] -65.4% | [5] -0.3% | [6] 17.2%

O=C1OC(Cc2ccccc2)=N/C1=C/c1ccccc1
inactive: [1] 9.05% | [2] 0.8% | [3] 1.15% | [4] -9% | [5] 2.7% | [6] 4.55%

CC(CS(C)(=O)=O)S(=O)(=O)O (stereo not given)
inactive: [1] -6.25% | [2] -20.4% | [3] -1.35% | [4] -0.3% | [5] -14.7% | [6] -5.85%

COC1(OC)C(N(C)C)=C(Cl)C(=O)/C1=C/C=O
inactive: [1] 7.75% | [2] -10.7% | [3] -16.9% | [4] -6.65% | [5] 13.8% | [6] -16.4%

CCCCC(N)CSSCC(N)CCCC (stereo not given)
inactive: [1] -20.8% | [2] -44% | [3] -23.3% | [4] -20.1% | [5] -50.6% | [6] -35.6%

BrC1C2CC/C=C\CCC12 (stereo not given)
inactive: [1] 43.9% | [2] 22.7% | [3] 10.9% | [4] 11.6% | [5] 18% | [6] 13.9%

CCCCc1c[nH]n(C(N)=NCCSCc2nc[nH]c2C)c1=O
inactive: [1] -7.15% | [2] -18.4% | [3] -9.95% | [4] -20.2% | [5] -2.45% | [6] -4.75%

N#CC(C(=O)O)C(c1cccc2ccccc12)c1cccc2ccc3ccccc3c12 (stereo not given)
inactive: [1] 51% | [2] -2.3% | [3] 27.1% | [4] -4.35% | [5] 7.05% | [6] 13.8%
